According to PubChem BioAssay (NCATS):
Values joined by “and” are separate entries in the source; they are usually repeats but may differ in a detail not shown here. Identical values can stand only once. Inconclusive results are not listed. Active and inactive are the calls of the source. Unless noted, the call rests on the fitted dose curve; in most records, active means well fitted curve in the direction sought with a large enough effect; inconclusive means small, poorly fitted or top-dose-only effect, or another doubt; inactive means no such curve, though single readings can be large; an effect the other way counts as inactive or inconclusive.

How the values were obtained:
[1] = qHTS for differential inhibitors of proliferation of Plasmodium falciparum line Dd2 (AID 1882); conditions: Potency: Plasmodium falciparum Dd2 proliferation inhibition; further: nearly all actives have a fitted effect of over 65% in size; further: potency means the concentration at half of the fitted maximal effect
Method in brief: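 SYBR Green I DNA fluorescence read-out, ex 485/em 535 nm. Signals were normalized to 0.29 uM artemisinin and DMSO wells, then corrected using vehicle-only plates flanking each stack. Parasite growth ran 72 h in erythrocytes before lysis.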

[2] = qHTS for differential inhibitors of proliferation of Plasmodium falciparum line W2 (AID 1883); conditions: Potency: Plasmodium falciparum W2 proliferation inhibition;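 further: parasites grown with compound for 72 h before lysis and staining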; further: potency means the concentration at half of the fitted maximal effect
[3] = qHTS for differential inhibitors of proliferation of Plasmodium falciparum line HB3 (AID 1886); conditions: Potency: Plasmodium falciparum HB3 proliferation inhibition;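 further: parasites grown with compound for 72 h before SYBR Green readout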; further: potency means the concentration at half of the fitted maximal effect
[4] = target: Ferritin light chain (Equus caballus) (UniProt P02791); assay: qHTS Validation Assay for Identification of Novel General Anesthetics (AID 2323); further: series mostly up to about 77 µM
Chain of Ferritin light chain (Equus caballus) (P02791 2-175 limits assumed): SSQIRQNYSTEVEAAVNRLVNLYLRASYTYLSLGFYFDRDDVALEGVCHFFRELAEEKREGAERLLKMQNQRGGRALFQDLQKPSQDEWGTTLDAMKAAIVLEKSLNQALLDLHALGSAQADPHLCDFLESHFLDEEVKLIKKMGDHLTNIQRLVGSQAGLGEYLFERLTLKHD
Method in brief: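 Normalized fluorescence response, scaled between free 1-AMA and 1-AMA/apoferritin complex, fitted to a four-parameter Hill equation for concentration-effect values. Binding mix: 10 uM horse-spleen apoferritin, 50% saturated 1-AMA in PBS; read 380/535 nm after 10 min.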

[5] = target: ATP-dependent DNA helicase Q1 (Homo sapiens) (UniProt P46063); assay: qHTS Validation Assay for Inhibitors of RecQ-Like Dna Helicase 1 (RECQ1) (AID 2353)
Chain of ATP-dependent DNA helicase Q1 (Homo sapiens) (P46063 whole entry, looked up): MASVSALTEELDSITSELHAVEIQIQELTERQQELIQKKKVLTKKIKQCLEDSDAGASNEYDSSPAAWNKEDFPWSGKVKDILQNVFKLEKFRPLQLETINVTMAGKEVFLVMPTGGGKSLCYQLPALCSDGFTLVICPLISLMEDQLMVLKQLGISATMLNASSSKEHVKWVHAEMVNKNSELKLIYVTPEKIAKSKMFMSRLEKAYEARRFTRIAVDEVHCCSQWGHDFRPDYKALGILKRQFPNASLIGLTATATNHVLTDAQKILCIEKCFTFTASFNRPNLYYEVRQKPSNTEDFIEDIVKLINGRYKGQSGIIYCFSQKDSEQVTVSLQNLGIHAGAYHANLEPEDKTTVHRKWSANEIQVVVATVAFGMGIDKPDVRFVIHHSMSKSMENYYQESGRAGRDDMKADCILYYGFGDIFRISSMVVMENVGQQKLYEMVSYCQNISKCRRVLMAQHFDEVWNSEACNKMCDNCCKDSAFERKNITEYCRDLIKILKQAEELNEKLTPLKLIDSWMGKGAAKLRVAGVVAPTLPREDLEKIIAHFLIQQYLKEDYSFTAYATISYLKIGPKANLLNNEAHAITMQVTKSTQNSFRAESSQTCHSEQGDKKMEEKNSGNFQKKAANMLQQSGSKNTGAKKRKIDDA
Method in brief: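 50 nM RECQ1T1 preincubated 15 min with compound in Tris pH 8.0 buffer with MgCl2, DTT, Tween-20 and 2.5 ug/ml poly(dI-dC); started with 200 nM TAMRA/BHQ-2 forked duplex and 2 mM ATP. Unwinding read as fluorescence (525/598 nm), two reads 2 h apart.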

[6] = target: RecQ-like DNA helicase BLM (Homo sapiens) (UniProt P54132); assay: qHTS Validation Assay for Inhibitors of Bloom's syndrome helicase (BLM) (AID 2364)
Chain of RecQ-like DNA helicase BLM (Homo sapiens) (P54132 whole entry, looked up): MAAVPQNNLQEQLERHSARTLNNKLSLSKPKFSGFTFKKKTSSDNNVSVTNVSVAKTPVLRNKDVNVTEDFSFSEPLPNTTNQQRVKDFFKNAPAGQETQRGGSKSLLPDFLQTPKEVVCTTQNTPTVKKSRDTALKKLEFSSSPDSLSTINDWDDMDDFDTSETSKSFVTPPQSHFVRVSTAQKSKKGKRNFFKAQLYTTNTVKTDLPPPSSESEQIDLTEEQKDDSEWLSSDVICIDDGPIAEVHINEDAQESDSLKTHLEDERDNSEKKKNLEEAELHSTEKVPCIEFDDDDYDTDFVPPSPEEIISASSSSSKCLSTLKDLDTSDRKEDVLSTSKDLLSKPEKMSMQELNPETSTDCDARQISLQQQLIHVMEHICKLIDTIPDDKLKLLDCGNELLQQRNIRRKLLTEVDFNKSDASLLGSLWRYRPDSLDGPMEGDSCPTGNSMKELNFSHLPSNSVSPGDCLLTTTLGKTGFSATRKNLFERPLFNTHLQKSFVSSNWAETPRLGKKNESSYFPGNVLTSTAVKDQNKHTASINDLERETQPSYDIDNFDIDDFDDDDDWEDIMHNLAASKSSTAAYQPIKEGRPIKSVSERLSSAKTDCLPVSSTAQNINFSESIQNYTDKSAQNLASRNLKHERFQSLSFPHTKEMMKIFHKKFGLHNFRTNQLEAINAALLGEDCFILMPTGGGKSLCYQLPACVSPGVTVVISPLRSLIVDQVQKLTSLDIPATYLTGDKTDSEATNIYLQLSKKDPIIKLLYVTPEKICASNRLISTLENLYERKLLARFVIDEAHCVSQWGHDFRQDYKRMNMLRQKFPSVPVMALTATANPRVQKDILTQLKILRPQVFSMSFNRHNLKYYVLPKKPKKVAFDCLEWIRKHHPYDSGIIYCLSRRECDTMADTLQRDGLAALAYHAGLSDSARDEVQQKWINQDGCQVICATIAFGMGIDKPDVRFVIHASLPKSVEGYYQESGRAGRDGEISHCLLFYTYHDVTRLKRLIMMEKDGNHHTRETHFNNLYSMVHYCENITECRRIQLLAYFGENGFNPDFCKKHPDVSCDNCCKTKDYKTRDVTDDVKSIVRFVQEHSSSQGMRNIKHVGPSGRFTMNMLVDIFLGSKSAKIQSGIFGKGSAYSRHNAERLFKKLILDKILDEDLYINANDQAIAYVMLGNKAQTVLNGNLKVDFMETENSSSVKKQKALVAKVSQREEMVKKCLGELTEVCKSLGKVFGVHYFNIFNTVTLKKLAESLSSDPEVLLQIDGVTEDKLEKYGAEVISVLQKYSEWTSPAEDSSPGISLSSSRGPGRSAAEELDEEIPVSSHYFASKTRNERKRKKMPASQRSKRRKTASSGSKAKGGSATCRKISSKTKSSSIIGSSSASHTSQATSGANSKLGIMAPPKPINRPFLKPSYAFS
Method in brief: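 Forked 20-bp duplex substrate (200 nM, TAMRA/BHQ-2) plus 2 mM ATP added after 15 min compound preincubation with 50 nM enzyme, pH 8.0, poly(dI-dC) 2.5 ug/ml. Strand separation followed by fluorescence (525/598 nm) over 2 h, normalized to enzyme-free and DMSO controls.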

[7] = Cytometric Cell-Based qHTS for Inhibitors of the mTORC1 Signaling Pathway in MEF (Tsc2-/-, p53-/-) Cells (AID 2660);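 further: Tsc2 and p53 null MEFs carrying empty vector with compound for 24 h; percent of cells above a phospho-rpS6 to PI ratio cutoff in each well; series mostly up to about 38 µM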
Method in brief: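 Cells are plated, treated with compound for 24 hrs at 37 degree Celsius, then fixed, blocked and immunostained for phospho-rpS6 Ser235/236. Propidium iodide counterstain follows. Per-well % positive cells is derived from the PI-normalized phospho-S6 signal.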

[8] = High Content Imaging Cell-Based qHTS for Inhibitors of the mTORC1 Signaling Pathway in MEF (Tsc2-/-, p53-/-) Cells (AID 2666);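 further: percent of cells scored positive for phospho-rpS6 Ser235/236 immunostaining by imaging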
Method in brief: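 Cells were plated, dosed with compound after 24 hrs, and incubated another 24 hrs at 37 degree Celsius. Fixed cells were immunostained for phospho-rpS6 Ser235/236 and counterstained, and the normalized signal was scored as % active cells against rapamycin and DMSO controls.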

[9] = qHTS Assay for Modulators of Human Peripheral Myelin Protein 22 (PMP22) Expression/Activity (AID 1967; active means well fitted curve in the direction sought with a large enough effect in the signal ratio; the % refers to the signal ratio)
Method in brief: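 Engineered MSC80 cells, Pmp22-promoter green and EF-alpha red luciferase reporters; 24h compound treatment at 37 °C. Concentration-response fits on green, red and ratio signals, each overlap-corrected, with %Activity normalized to untreated wells.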

Measured: Potency

OCCN1CCN(CCCN2c3ccccc3C=Cc3ccccc32)CC1
active: [1] 5.62 µM and 7.94 µM | [2] 2.51 µM and 2.24 µM | [3] 8.91 µM and 12.6 µM
not listed: [9]
inactive: all other assays above

CCNC(=O)N1CCN(CCCC(c2ccc(F)cc2)c2ccc(F)cc2)CC1
inactive: [4] | [5] | [7] | [8]
active: [1] 3.16 µM | [2] 0.282 µM | [3] 1.12 µM

C#CCN(C)CCCOc1ccc(Cl)cc1Cl
active: [2] 11.2 µM
not listed: [4]
inactive: all other assays above

CCN(Cc1ccncc1)C(=O)C(CO)c1ccccc1 (stereo not given)
not listed: [6]
inactive: all other assays above

Cc1ccc(S(=O)(=O)NC(=O)NN2CCCCCC2)cc1
inactive: all assays above

C[N+](C)(C)CCOC(=O)CCC(=O)OCC[N+](C)(C)C
not listed: [6] | [9]
inactive: all other assays above

CN1CCN(CC(=O)N2c3ccccc3C(=O)Nc3cccnc32)CC1
not listed: [9]
inactive: all other assays above

CC1=NS(=O)(=O)c2cc(Cl)ccc2N1
not listed: [9]
inactive: all other assays above

NC(=O)c1ncn([C@@H]2O[C@H](CO)[C@@H](O)[C@H]2O)c1O
not listed: [6] | [9]
inactive: all other assays above

NC(N)=NC(=O)Cc1c(Cl)cccc1Cl
active: [2] 3.16 µM | [3] 1.41 µM
not listed: [6] | [9]
inactive: all other assays above

CC(C)(C)NCC(O)c1cc(O)cc(O)c1 (stereo not given)
not listed: [6] | [9]
inactive: all other assays above

COCC(=O)O[C@]1(CCN(C)CCCc2nc3ccccc3[nH]2)CCc2cc(F)ccc2[C@@H]1C(C)C
inactive: [5] | [6]
active: [1] 1.26 µM | [2] 0.501 µM | [3] 5.01 µM

C[C@]12C=CC(=O)C=C1CC[C@H]1[C@@H]3C[C@@H](O)[C@](O)(C(=O)CO)[C@@]3(C)C[C@H](O)[C@@]12F
not listed: [6] | [9]
inactive: all other assays above

CSc1ccc(C(=O)c2[nH]c(=O)[nH]c2C)cc1
not listed: [3] | [6] | [9]
inactive: all other assays above

C[N+](C)(C)CCOC(N)=O
not listed: [6] | [9]
inactive: all other assays above

Nc1ncn([C@@H]2O[C@H](CO)[C@@H](O)[C@H]2O)c(=O)n1
not listed: [6] | [7] | [9]
inactive: all other assays above

CCN(CC)CCNC(=O)c1ccc(NC(C)=O)cc1
not listed: [6] | [9]
inactive: all other assays above

CC[N+](C)(C)c1cccc(O)c1
not listed: [6] | [9]
inactive: all other assays above

CCN(CC)CCNC(=O)c1cc(S(C)(=O)=O)ccc1OC
not listed: [6] | [9]
inactive: all other assays above

CN(C)CCN(Cc1cccs1)c1ccccn1
active: [1] 7.08 µM | [2] 3.16 µM
not listed: [4] | [9]
inactive: all other assays above

O=C(CCCN1CCC(O)(c2cccc(C(F)(F)F)c2)CC1)c1ccc(F)cc1
active: [1] 3.98 µM | [2] 2.24 µM | [3] 10 µM
inactive: [5] | [6] | [7] | [8]

NCCCNCCSP(=O)(O)O
not listed: [6] | [9]
inactive: all other assays above

c1cc(CN2CCCCC2)cc(OCCCNc2nc3ccccc3s2)c1
inactive: [5] | [6] | [7] | [8]
active: [1] 7.08 µM | [2] 2.51 µM | [3] 11.2 µM

CCCCNc1ccc(C(=O)OCCN(C)C)cc1
not listed: [6] | [9]
inactive: all other assays above

CCCC(C(=O)OCCN(CC)CC)(c1ccccc1)c1ccccc1
inactive: [4] | [5] | [7] | [8]
active: [1] 7.08 µM | [2] 1.78 µM | [3] 2.51 µM
